Results as given in article PMC4552634, “A New Set of Chemical Starting Points with Plasmodium falciparum Transmission-Blocking Potential for Antimalarial Drug Discovery” (PLoS ONE, 2015).
Among all 13,000 compounds or so, about 3,200 (25%) showed an effect of 50% or more. This is one part of the list.

Test system: P. falciparum stage V gametocytes
Parameters: BacTiter-Glo ATP luminescence viability of purified stage V gametocytes in 384-well plates, per cent inhibition versus DMSO
Conditions: 48 h, 5 µM; inhibitor

Row | SMILES | % Inhibition [%]
1 | COc1ccc(-c2cccc(NC(=O)c3ccc(Cl)cc3)c2)cc1CN1CCCC1 [TCMDC-132604] | 46.68
2 | CC(C)COc1ccc(Cl)cc1Cc1ccc(-c2nc3ccc(F)cc3[nH]2)o1 [TCMDC-136545] | 33.1
3 | O=S(=O)(NCCN1CCCC1)c1ccc(-c2ccc(CNC3Cc4ccccc4C3)cc2)cc1 [TCMDC-132229] | 60.05
4 | c1ccc2cc3c(Nc4ccc(N5CCCCC5)cc4)ccnc3cc2c1 [TCMDC-123505] | -37.48
5 | CC(CN1CCN(C)CC1)C(=O)Nc1ccc(-c2cccc(-c3nc4ccccc4[nH]3)c2)cc1 (centres unmarked) [TCMDC-137139] | 81.76
6 | CN(C)c1c(CNCCCCCCNCc2ccc3ccccc3c2N(C)C)ccc2ccccc12 [TCMDC-137834] | 115.6
7 | CCC(=O)Nc1cc(=O)[nH]c2nc(-c3ccc(Cl)cc3)nn12 [TCMDC-125473] | -75.71
8 | O=C(O)c1cc(C(F)(F)F)co1 [TCMDC-124155] | -1.887
9 | CS(=O)(=O)CCNCc1cccc(-c2cc3c(Nc4ccc(OCc5cccc(F)c5)c(Cl)c4)ncnc3s2)c1 [TCMDC-134654] | -64.99
10 | NC(N)=NN=Cc1ccc2ccc3ccccc3c2c1 [TCMDC-137902] | 101.6
11 | CS(=O)(=O)c1ccc(CNCc2ccc(-c3cccc(-c4nc5cc(F)ccc5[nH]4)c3)cc2)cc1.O=C(O)C(F)(F)F [TCMDC-132904] | 15.16
12 | COc1ccc(O)c(C(=O)NCCc2ccc(OC)c(-c3ccc(C(C)(C)C)cc3)c2)c1 [TCMDC-136183] | 40.96
13 | Cc1ccc(NC(=O)c2ccc(-c3cc4cc(Cl)c(Cl)cc4[nH]3)cc2)cc1OCCN1CCCC1 [TCMDC-141289] | 43.64
14 | CN(C)C(=O)CN1CCN(c2ncnc(N3CCc4c([nH]c5ccccc45)[C@@H]3c3ccc4c(c3)CCO4)n2)CC1 [TCMDC-138571] | 5.552
15 | O=[N+]([O-])c1ccc(-n2nc(Cc3ccccc3)n(Cc3cccc(F)c3)c2=S)c(C(F)(F)F)c1 [TCMDC-135486] | 73.39
16 | CCCN(Cc1ccc(OCC)cc1)Cc1cc(=O)c2cc(Cl)ccc2[nH]1 [TCMDC-124740] | 40.3
17 | FC(F)(F)c1ccc(N2CCCN(Cc3cccc(-c4ccccc4CNCc4ccc5c(c4)OCO5)c3)CC2)nc1 [TCMDC-140216] | -3.324
18 | O=C(Nc1ccc(Cl)c(Cl)c1)N1CCC(CN2CCC(c3c[nH]c4ccccc34)CC2)CC1 [TCMDC-140195] | -22.77
19 | COc1ccc(-c2ccc(Nc3cccc(S(=O)(=O)CCN4CCC(CCN(C)C)CC4)c3)nc2)cn1 [TCMDC-134376] | 26.53
20 | O=C(N[C@H]1CCN(Cc2ccc(OCCN3CCNCC3)c(Cl)c2)C1)c1ccc(Cl)c(Cl)c1 [TCMDC-140274] | 104.1
21 | COc1ccc(Cl)cc1-c1nc(C(=O)NCCN2CCCCC2)c(C)s1 [TCMDC-133714] | 60.47
22 | COc1ccc(C(=O)C2CC2CN(C)CCC(O)c2ccc(Cl)c(Cl)c2)cc1 (stereo not drawn) [TCMDC-136792] | -25.71
23 | CCOc1cc(C=NNc2nc(C)cc(-n3nc(C)cc3C)n2)ccc1O [TCMDC-124094] | 92.61

Row | SMILES | % Inhibition [%]
24 | O=C(NCCc1ccccc1)c1cc(-c2cccnc2)cnc1NCC1CC1 [TCMDC-136700] | 4.382
25 | COc1cc2c(Nc3ccc(NC(=O)c4ccccc4)cc3)ncnc2cc1OCCCN1CCOCC1 [TCMDC-125873] | -52.63
26 | COc1cccc([C@@H](CC(=O)Nc2cc(C(F)(F)F)ccc2OC)Nc2ccc(C#N)c3ccccc23)c1 [TCMDC-132309] | 11.85
27 | Cc1nn(-c2ccccc2)c2sc(C(=O)N(CCCN(C)C)c3nc(-c4ccccc4)cs3)cc12 [TCMDC-125428] | 100.2
28 | Cc1cccc2[nH]c(-c3ccc(-c4ccc(CN5CCN(c6ccncc6)CC5)cc4)cc3)nc12 [TCMDC-132919] | 17.4
29 | CC1(C)NC(N)=NC(=N)N1OCc1ccc(-c2ccccc2)cc1 [TCMDC-131591] | -7.815
30 | CCCCCCCCCN(CCC)C(=O)[C@@H]1OC(C(=O)OC(c2ccccc2)c2ccccc2)=C[C@H](NC(=O)OC(C)(C)C)[C@H]1NC(C)=O [TCMDC-132020] | -25.5
31 | CN(C)CCN(C)Cc1ccc(-c2cccc(-c3nc4ccccc4[nH]3)c2)cc1 [TCMDC-132567] | 5.675
32 | CC1CCC(C[C@@H](C(=O)N[C@H](C(=O)Nc2nccs2)[C@@H](C)O)[C@H](CCC(F)(F)F)N(O)C=O)CC1 (some centres unmarked) [TCMDC-138352] | 2.054
33 | CCc1ccc(-c2cnc(N)c3cc(-c4ccnc(N)n4)ccc23)cc1 [TCMDC-134546] | 12.63
34 | CN1CCN(S(=O)(=O)c2ccc3nccc(Nc4ccc(Oc5ccccc5)cc4)c3c2)CC1 [TCMDC-138691] | -22.54
35 | Cc1cccc2nc(-c3ccc(-c4cccc(C(=O)NCCN5CCCC5)c4)s3)[nH]c12 [TCMDC-132317] | 13.21
36 | O=C(NC1CCN(Cc2ccccc2)CC1)c1cccc(-c2cc3cc(Cl)c(Cl)cc3[nH]2)c1 [TCMDC-141290] | -1.614
37 | Cn1cc(C2CCN(CCCCNC(=O)c3sc(-c4ccc(C(F)(F)F)cc4)nc3CO)CC2)c2ccccc21 [TCMDC-138778] | -59.88
38 | N#Cc1ccc2c(c1)CCN(CCC1CCC(NC(=O)Nc3cnc4ccccc4c3)CC1)C2 (centres unmarked) [TCMDC-139440] | 3.253
39 | CC1CCN(C(=O)C(Cc2c[nH]c3ccccc23)NS(=O)(=O)c2ccc(Cl)cc2)CC1 (centres unmarked) [TCMDC-124494] | 54
40 | Cc1c(C)c2c(c(C)c1O)CC[C@@](C)(C(=O)N1CCC(CCN3CCC(c4c[nH]c5ccccc45)CC3)CC1)O2 [TCMDC-139898] | 69.88
41 | CC1CC(C)CN(CCCNc2ccc(C(=O)Nc3ccc(C(F)(F)F)cc3)cc2[N+](=O)[O-])C1 (centres unmarked) [TCMDC-125680] | 38.66
42 | CNc1nc(NN=Cc2ccccc2Cl)nc(Nc2cccc(C(F)(F)F)c2)n1 [TCMDC-124188] | -11.55
43 | Cc1ccc(CNc2ccc3ncc(-c4cccc(C(=O)NCCN(C)C)c4)n3n2)c(C)c1 [TCMDC-136684] | 104.7
44 | O=C(/C=C/c1c[nH]c2ccccc12)NCCCCCN1CCC(c2c[nH]c3ccccc23)CC1 [TCMDC-139207] | -19.56
45 | CC(=O)Nc1ccc(C(=O)Nc2ccc(-c3cccc(-c4nc5c(C)cccc5[nH]4)c3)cc2)cn1 [TCMDC-136831] | 74.93
46 | CC[C@H](C)CNC(=O)c1ccnc(-c2cccc(CN3CCC(N4CCCC4)CC3)c2)c1 [TCMDC-134244] | 20.81

Row | SMILES | % Inhibition [%]
47 | CC(C)(CNC(=O)[C@@H]1CCCN(CCOc2ccc(F)c(F)c2)C1)c1nc(-c2ccc(Cl)c(O)c2)c(-c2ccncc2)[nH]1 [TCMDC-141137] | 11.15
48 | N#Cc1ccc(N[C@@H](CC2CCCCC2)C(=O)NCc2cc(Cl)cc(Cl)c2)c2ccccc12 [TCMDC-136626] | 13.09
49 | CNCc1ccc(-c2cccc(CNCc3ccc(-c4ccccc4)cc3)c2)c(C(=O)OC)c1 [TCMDC-139615] | 117.6
50 | CCOc1cc(C(=O)NC2CC(C)(C)NC(C)(C)C2)ccc1-c1cc2cc(Cl)c(Cl)cc2[nH]1 [TCMDC-139960] | 72.27
51 | CN(C)CCN1CCN(Cc2cccc(-c3csc(-c4nc5ccccc5[nH]4)c3)c2)CC1 [TCMDC-133793] | 29.26
52 | COCCn1c(-c2cccc(Cl)c2)nn(-c2ccc([N+](=O)[O-])cc2Cl)c1=S [TCMDC-135130] | 91.77
53 | FC(F)(F)c1ccc2nc(-c3ccc(-c4cccc(CNCc5ccccc5)c4)cc3)[nH]c2c1 [TCMDC-132704] | 67.94
54 | CC1(C)N=C(N)N=C(N)N1OCCCOc1cccc(C(=O)O)c1 [TCMDC-124025] | 22.26
55 | NC(=O)c1ccccc1OCC(=O)Nc1cccc(-c2ccc(-c3nc4ccccc4[nH]3)cc2)c1 [TCMDC-132128] | 7.419
56 | Cc1cccc2nc(-c3ccc(-c4ccc(CNCCNC(=O)c5ccnn5C)cc4)s3)[nH]c12.O=C(O)C(F)(F)F [TCMDC-133009] | 4.683
57 | Cn1cncc1C(=O)Nc1cccc(-c2ccc(-c3nc4ccccc4[nH]3)s2)c1 [TCMDC-137055] | 40.39
58 | CC1CCN(CCNC(=O)c2ccc3c(=O)n(Cc4ccc(Cl)cc4)c(=S)[nH]c3c2)CC1 [TCMDC-125693] | -28.57
59 | Fc1ccc2nc(-c3cccc(-c4cccc(CNCc5ccccc5)c4)c3)[nH]c2c1 [TCMDC-132699] | -56.67
60 | Cc1nc2c(c(C)nn2C(C)(C)C)c(C)c1CCC(=O)Nc1ccc(CN2CCCC2)cc1 [TCMDC-124397] | -7.615
61 | OC(CN1CCN(Cc2ccccc2)CC1)Cn1c(-c2ccccc2)c(-c2ccccc2)c2ccccc21 (stereo not drawn) [TCMDC-124021] | 9.388
62 | COc1ccc2nccc([C@@H](O)CN3CCC(NC(=O)Cc4cccc5c(Br)cccc45)CC3)c2c1 [TCMDC-141111] | 22.03
63 | COc1ccc(CCNc2nc(NCc3ccccc3)c3cc(OC)c(OC)cc3n2)cc1OC [TCMDC-132017] | 95.97
64 | Cc1cccc2nc(-c3cccc(-c4cccc(C(=O)NCCN5CCCC5)c4)c3)[nH]c12 [TCMDC-132323] | 21.11
65 | Cc1onc(-c2c(Cl)cccc2Cl)c1C(=O)NC1=NC(C)(C)ON1c1ccccc1 [TCMDC-123777] | -4.951
66 | Nc1ncc(-c2ccc(Br)cc2)c(N)n1 [TCMDC-125524] | -3.505
67 | CC(=O)COc1c(C2CCN(CCCCNC(=O)c3ccc(-c4ccc(C(F)(F)F)cc4)cc3)CC2)ccc2c1CCCC2 [TCMDC-138738] | 105.6
68 | COc1ccccc1N1CCN(C(C(=O)NCc2ccc3c(c2)OCO3)c2ccc(C)cc2)CC1 (centres unmarked) [TCMDC-135503] | -4.748
